Source: PubChem BioAssay (Tox21)
Values joined by “and” are separate entries in the source; they are usually repeats but may differ in a detail not shown here. Equal values may be shown once. Inconclusive results are not listed. A call without a number means that no potency is given here. The source holds several records for some structures; these can differ, active in one and inactive in another. Active and inactive are the calls of the source. Unless noted, calls come from the whole dose curve; as a rule, active = well fitted curve in the direction sought with a large enough effect in the repeat runs; inconclusive = weak or mixed curves; inactive = no such curve, though single readings can be large; an effect the other way counts as inactive or inconclusive.

Legend:
[1] = qHTS assay to identify small molecule agonists of the RXR signaling pathway - cell viability counter screen (AID 1159529); note: nearly all actives have a fitted effect of over 50% in size; note: potency is the fitted concentration of half-maximal effect
Method in brief: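 RXR-alpha-UAS-bla HEK 293T cells in medium with 2% charcoal-stripped FBS were pre-incubated 5 hr, then compound-treated 16 hr at 37 C. Viability was read by CellTiter-Glo luminescence in the same wells as the beta-lactamase assay, with tetraoctyl ammonium bromide as positive control.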

[2] = qHTS assay to identify small molecule agonists of the retinoic acid receptor (RAR) signaling pathway (AID 1159553)
Method in brief: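 Quantitative high-throughput format: the Tox21 10K library was tested on C3RL4 RARE-luciferase cells for 6 hr at 37 C and 5% CO2, with luminescence measured after a 30 min room-temperature reagent step.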

[3] = qHTS assay to identify small molecule antagonists of the estrogen related receptor (ERR) signaling pathway from Tox21 library - cell viability counter screen (AID 1224834); note: nearly all actives have a fitted effect of over 30% in size; note: potency is the fitted concentration of half-maximal effect
Method in brief: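 Compounds in DMSO were pinned onto ERR cells that had been incubated for 6 h, and the plates were held at 37 C for 17.5 h. CellTiter-Fluor reagent was then added and fluorescence was measured after 30 min.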

[4] = qHTS assay to identify small molecule agonists of the constitutive androstane receptor (CAR) signaling pathway - cell viability counter screen (AID 1224836); note: nearly all actives have a fitted effect of over 45% in size; note: potency is the fitted concentration of half-maximal effect
Method in brief: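 HepG2 cells stably carrying hCAR and a CYP2B6-2.2kb reporter; 15-concentration compounds plus PK11195 (final 0.75 uM), 23 hr at 37 C/5% CO2. Viability read by CellTiter-Fluor fluorescence.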

[5] = qHTS assay to identify small molecule antagonists of the constitutive androstane receptor (CAR) signaling pathway - cell viability counter screen (AID 1224837); note: nearly all actives have a fitted effect of over 45% in size; note: potency is the fitted concentration of half-maximal effect
Method in brief: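 Cells are seeded, rested 4 hr at 37 C/5% CO2, dosed with compound (15-point series) and 50 nM CITCO, incubated a further 23 hr, and then CellTiter-Fluor reagent is added before fluorescence is read. The line is HepG2 with stable hCAR and CYP2B6-2.2kb.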

[6] = qHTS assay to identify small molecule antagonists of the estrogen related receptor signaling pathway with the pleiotropic PPARgamma coactivator (PGC) from Tox21 10K library - cell viability counter screen (AID 1224840; active = well fitted cell-killing curve with a large enough effect in the repeat runs, not every such curve was filed as active; note: nearly all actives have a fitted effect of over 40% in size; note: potency is the fitted concentration of half-maximal effect)
Method in brief: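 Cell viability is measured by CellTiter-Fluor fluorescence in PGC/ERR cells that receive compounds after a 6-hour attachment period and are then incubated 17.5 hours at 37 C.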

[7] = target: Thyrotropin receptor (Homo sapiens) (UniProt P16473); experiment: qHTS assay to identify small molecule agonists of the thyroid stimulating hormone receptor (TSHR) signaling pathway (AID 1224843; calls by dose curve; note: nearly all actives have a fitted effect of over 45% in size; note: potency is the fitted concentration of half-maximal effect)
Method in brief: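 HEK293/TSHR, 800 cells/well; cpd 30 min RT; add cAMP-d2 + anti-cAMP-cryptate, 1 h RT; fluorescence read on plate reader. 15-pt titration, n=3.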

[8] = target: Nuclear receptor subfamily 1 group I member 3 (Homo sapiens) (UniProt Q14994); experiment: qHTS assay to identify small molecule antagonists of the constitutive androstane receptor (CAR) signaling pathway (AID 1224838);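 note: HepG2 cells stably expressing hCAR with CYP2B6 luciferase reporter stimulated by CITCO; nearly all actives have a fitted effect of over 40% in size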; note: potency is the fitted concentration of half-maximal effect
Method in brief: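 Luminescence from a CYP2B6-2.2kb promoter reporter in hCAR-expressing HepG2 cells reflects CAR signaling. Cells received compounds at 15 concentrations and 50 nM CITCO (final), then incubated 24 h at 37 C/5% CO2.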

[9] = target: Nuclear receptor subfamily 1 group I member 3 (Homo sapiens) (UniProt Q14994); experiment: qHTS assay to identify small molecule agonists of the constitutive androstane receptor (CAR) signaling pathway (AID 1224839);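 note: HepG2 cells stably carrying human CAR and a CYP2B6 luciferase reporter; series mostly up to about 92 µM; nearly all actives have a fitted effect of over 15% in size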
Method in brief: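 HepG2 cells stably co-transfected with hCAR and a CYP2B6-2.2kb luciferase reporter; compounds at 15 concentrations with 0.75 uM PK11195 present. After 24 hr at 37 C, luciferase read by ONE-Glo luminescence.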

[10] = qHTS assay to identify small molecule antagonists of the estrogen related receptor signaling pathway with the pleiotropic PPARgamma coactivator (PGC) from Tox21 10K library (AID 1224841; call rule not given here; note: actives are mostly falling curves and most rising ones were filed inactive; nearly all actives have a fitted effect of over 50% in size; note: potency is the fitted concentration of half-maximal effect)
Method in brief: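 Cells stably carrying the PGC/ERR reporter, seeded at 2,000 per well, received pin-transferred compounds 6 h post-plating. Exposure lasted 18 h at 37 C. Signal: One-Glo luminescence.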

[11] = qHTS assay to identify small molecule agonists of the estrogen related receptor signaling pathway with the pleiotropic PPARgamma coactivator (PGC) from Tox21 10K library (AID 1224842); note: nearly all actives have a fitted effect of over 15% in size; note: potency is the fitted concentration of half-maximal effect
Method in brief: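 PGC/ERR reporter cell line, 2,000 cells per well, incubated 6 h at 37 C before 23 nL compound in DMSO was added. After 18 h at 37 C, One-Glo luminescence read following 30 min at room temperature.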

[12] = target: Luciferin 4-monooxygenase (Photinus pyralis) (UniProt P08659); experiment: qHTS assay to identify small molecule inhibitors of firefly luciferase (AID 1224835); note: nearly all actives have a fitted effect of over 25% in size; note: potency is the fitted concentration of half-maximal effect
Method in brief: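 Biochemical qHTS: compounds run as interplate titrations against purified firefly enzyme, with D-luciferin and ATP each at its KM concentration. Light output recorded by CCD imaging.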

[13] = qHTS assay to identify small molecule antagonists of the retinoid acid receptor (RAR) signaling pathway - cell viability counter screen (AID 1159551); note: nearly all actives have a fitted effect of over 35% in size
Method in brief: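 ATP-based viability, C3RL4 cells, 6 h at 37 C with 1 uM final retinol co-added after compound; luminescence read 30 min post CellTiter-Glo, RT.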

[14] = qHTS assay to identify small molecule antagonists of the retinoic acid receptor (RAR) signaling pathway (AID 1159552; note: nearly all actives have a fitted effect of over 50% in size; note: potency is the fitted concentration of half-maximal effect)
Method in brief: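 Retinol signaling pathway inhibitors screened in C3RL4 RARE-luciferase reporter cells seeded overnight at 37 C, then compounds added with 1 uM (final) retinol as pathway substrate. After 6 hr at 37 C, luciferase luminescence read after 30 min at room temperature.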

Thyrotropin receptor (Homo sapiens), sequence (P16473 whole entry, looked up): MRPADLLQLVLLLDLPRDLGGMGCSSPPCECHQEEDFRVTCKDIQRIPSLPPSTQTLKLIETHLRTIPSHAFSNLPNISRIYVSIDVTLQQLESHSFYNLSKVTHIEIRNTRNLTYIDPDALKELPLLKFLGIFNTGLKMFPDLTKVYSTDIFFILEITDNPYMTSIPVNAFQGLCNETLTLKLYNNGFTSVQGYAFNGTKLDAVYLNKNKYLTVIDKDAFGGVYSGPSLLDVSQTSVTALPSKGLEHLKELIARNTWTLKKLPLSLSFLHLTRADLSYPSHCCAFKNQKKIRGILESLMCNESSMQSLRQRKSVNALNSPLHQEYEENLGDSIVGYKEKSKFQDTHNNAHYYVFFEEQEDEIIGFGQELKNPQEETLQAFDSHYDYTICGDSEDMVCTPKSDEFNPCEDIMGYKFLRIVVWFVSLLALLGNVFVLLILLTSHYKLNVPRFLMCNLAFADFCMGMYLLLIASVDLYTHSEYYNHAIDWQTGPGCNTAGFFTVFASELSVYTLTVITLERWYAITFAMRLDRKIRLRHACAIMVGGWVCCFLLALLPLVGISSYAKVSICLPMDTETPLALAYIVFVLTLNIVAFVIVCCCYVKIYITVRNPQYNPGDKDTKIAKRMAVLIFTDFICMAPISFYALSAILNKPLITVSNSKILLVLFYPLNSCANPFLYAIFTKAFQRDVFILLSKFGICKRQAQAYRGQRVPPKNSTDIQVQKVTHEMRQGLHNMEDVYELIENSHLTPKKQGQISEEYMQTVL
Nuclear receptor subfamily 1 group I member 3 (Homo sapiens), sequence (Q14994 whole entry, looked up): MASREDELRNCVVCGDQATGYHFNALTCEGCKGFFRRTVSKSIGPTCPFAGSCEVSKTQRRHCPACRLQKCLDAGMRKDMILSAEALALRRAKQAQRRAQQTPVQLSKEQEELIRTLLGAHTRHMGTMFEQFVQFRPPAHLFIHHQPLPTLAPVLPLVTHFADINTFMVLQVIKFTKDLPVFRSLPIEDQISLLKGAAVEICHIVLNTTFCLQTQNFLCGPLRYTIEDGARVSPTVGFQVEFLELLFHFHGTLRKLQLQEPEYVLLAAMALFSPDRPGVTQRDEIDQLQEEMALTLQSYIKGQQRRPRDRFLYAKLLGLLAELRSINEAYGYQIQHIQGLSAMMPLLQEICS
Luciferin 4-monooxygenase (Photinus pyralis), sequence (P08659 whole entry, looked up): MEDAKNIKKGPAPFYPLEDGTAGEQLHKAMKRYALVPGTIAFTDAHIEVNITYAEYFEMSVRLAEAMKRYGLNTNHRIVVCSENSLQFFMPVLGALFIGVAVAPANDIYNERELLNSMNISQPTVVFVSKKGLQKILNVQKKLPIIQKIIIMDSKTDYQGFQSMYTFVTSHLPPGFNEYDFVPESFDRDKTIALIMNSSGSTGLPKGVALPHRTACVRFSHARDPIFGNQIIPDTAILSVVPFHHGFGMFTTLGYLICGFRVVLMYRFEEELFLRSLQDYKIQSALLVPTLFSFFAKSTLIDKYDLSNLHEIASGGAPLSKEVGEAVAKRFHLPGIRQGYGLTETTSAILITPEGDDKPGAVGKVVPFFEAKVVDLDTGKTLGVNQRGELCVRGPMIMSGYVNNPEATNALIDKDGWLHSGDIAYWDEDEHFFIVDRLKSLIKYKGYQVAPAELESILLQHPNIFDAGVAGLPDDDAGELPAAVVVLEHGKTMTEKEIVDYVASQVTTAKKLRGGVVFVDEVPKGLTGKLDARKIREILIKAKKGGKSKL

Row | SMILES | Potency [1] | Potency [2] | Potency [3] | Potency [4] | Potency [5] | Potency [6] | Potency [7] | Potency [8] | Potency [9] | Potency [10] | Potency [11] | Potency [12] | Potency [13] | Potency [14]
1 | CCCBr | inactive | inactive | inactive | inactive | inactive | inactive | inactive |  |  |  |  |  |  | 
2 | CC(C)(C#N)C(C)(C)C#N | inactive |  | inactive | inactive | inactive | inactive |  | inactive | inactive | inactive | inactive |  |  | 
3 | CCOP(=O)(O)C(N)=O | inactive | inactive | inactive | inactive | inactive | inactive | inactive | inactive |  |  |  | inactive |  | 
4 | CN(C)c1ccc(N=O)cc1 | 34.8 µM (active) |  | 27.4 µM (active) and 48.6 µM (active) | 27.4 µM (active) and 43.3 µM (active) | 30.7 µM (active) and 27.3 µM (active) |  |  | 43.4 µM (active) and 43.3 µM (active) |  | inactive | 9.72 µM (active) and 8.63 µM (active) |  |  | 
5 | C=CC(=O)OCC | inactive | inactive | inactive | inactive | inactive | inactive |  | inactive |  |  |  | inactive |  | 
6 | O=[N+]([O-])/C=C/c1ccccc1 |  |  | 19.6 µM (active) | 27.8 µM (active) and 24.3 µM (active) | 30.6 µM (active) | 15.6 µM (active) and 24.3 µM (active) | inactive | 24.7 µM (active) and 24.3 µM (active) | inactive | inactive | 9.85 µM (active) and 13.7 µM (active) |  |  | 
7 | CC(C)(C)c1ccc(CCOc2ncnc3ccccc23)cc1 |  |  | inactive | inactive | inactive |  | inactive | inactive | inactive |  |  | inactive | inactive | inactive
8 | c1ccc2c(c1)-c1cccc3cccc-2c13 |  | inactive | inactive | inactive | inactive | inactive | inactive | inactive |  |  |  |  | inactive | inactive
9 | C[Si](Cn1cncn1)(c1ccc(F)cc1)c1ccc(F)cc1 | inactive |  | 63.1 µM (active) and 48.6 µM (active) |  | inactive |  | inactive |  |  | 39.8 µM (active) and 48.6 µM (active) | inactive | inactive |  | 
10 | O=C(Cc1ccccc1)OCCc1ccccc1 | inactive |  | inactive | inactive | inactive | inactive |  |  |  | inactive | inactive | 35.6 µM (active) |  | 
11 | O=C(O)C(F)(F)C(F)(F)C(F)(F)C(F)(F)C(F)(F)C(F)(F)C(F)(F)C(F)(F)F |  |  | inactive | inactive | inactive |  | inactive |  |  |  |  |  | inactive | 
12 | O=C(O)C(O)C(O)C(=O)O (stereo not drawn) | inactive |  | inactive |  |  | inactive |  |  |  |  |  |  |  | 
13 | CCCC[N+]1(C)[C@@H]2CC(OC(=O)[C@H](CO)c3ccccc3)C[C@H]1[C@@H]1O[C@@H]12 (stereo partly drawn) | inactive |  | inactive | inactive | inactive |  | inactive |  | inactive |  |  | inactive |  | 
14 | CCC(C)(C)c1ccc(O)c(C(C)(C)CC)c1 | 12.2 µM (active) and 12.3 µM (active) |  | 48 µM (active) | 60.4 µM (active) |  | 53.9 µM (active) and inactive | 13.5 µM (active) and 24.3 µM (active) | 60.4 µM (active) |  | 60.4 µM (active) and inactive | inactive |  |  | 24.3 µM (active)
15 | CC(CC(C(N)=O)(c1ccccc1)c1ccccc1)N(C)C (stereo not drawn) | inactive |  | inactive | inactive | inactive | inactive | inactive |  |  |  |  | inactive |  | 
16 | OCCCl | inactive | inactive | inactive | inactive | inactive | inactive |  | inactive | inactive |  |  | inactive |  | 
17 | CCC(=O)O[C@@H]1C=C2CCC3C(CCC4(C)C3CC[C@@H]4OC(=O)CC)C2CC1 (stereo partly drawn) |  |  | inactive | inactive | inactive | inactive | inactive |  |  |  |  |  | inactive | 
18 | Clc1ccc2ccccc2c1 |  | inactive | inactive | inactive | inactive | inactive | inactive | inactive | inactive |  |  |  |  | inactive
19 | COC1CC(=C(c2cccs2)c2cccs2)C[N+](C)(C)C1 (stereo not drawn) |  |  | inactive | inactive | inactive |  | inactive | inactive | inactive |  |  | inactive | inactive | 
20 | C[N+]1(CCC(C(N)=O)(c2ccccc2)c2ccccc2)CCCCC1 | inactive |  | inactive | inactive | inactive | inactive | inactive |  |  |  |  | inactive |  | 
21 | Cc1ccc(N)c(C)c1 | inactive |  | inactive | inactive | inactive | inactive |  |  |  |  |  | inactive |  | 
